This note sets out measurements from PubChem BioAssay (NCI).

About 83,000 compounds went through this panel and 20% of them were active in at least one assay; those are over-represented in the sample as a whole.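 Method: cells in 96-well plates; compound added at one concentration; 48 h incubation; percent growth measured; values under 10 scored active.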 Unmarked numbers belong to inactive results. Calls of active or inactive are those of the source.

The subject of this test is HL-60(TB) leukemia. Briefly: NCI-60 one-dose screen, 48 h (100 = growth as untreated, 0 = no growth, -100 = all killed). Particulars: 10 µM unless noted.
For the molecule `CCc1ccc2c(c1)N(CCO)C1=C(C(=O)OC1)C2c1cc(OC)c(OC)c(OC)c1` (stereo not given), the growth is -26.4% (active).

Regarding `COc1c(C(C)=O)c(OCCCCOc2c(C(C)=O)c(OC)c3ccoc3c2OC)c(OC)c2occc12`, the growth is 57.4%.

Regarding `O=C(O)c1ccc2c(c1)C(=O)c1ccccc1C2=O`, the growth was 102%.

For the molecule `CCCCN(CCCC)CC(CN(CC)CC)OC(=O)Nc1ccccc1` (stereo not given), the growth was 84.1%.

On to `Nc1c(C(=O)Nc2cccc3ncccc23)sc2nc3c(cc12)CN(Cc1ccccc1)CC3`, for which the growth is 48.6%.

Regarding `COc1cc2c(=O)n(CCN(C)C)c3c4cc5c(cc4ccc3c2cc1OC)OCO5`, the growth is 8.03% (active).

Regarding `CCN(CC)CCNc1ccc(C)c2sc3cc(C)ccc3c(=O)c12`, the growth is 64.1%.

Regarding `CCCCCCCCCNCCCCCCCCC`, the growth is 28.6%.

`CNCCCC12CCC(c3ccccc31)c1ccccc12`: the growth is 71%.

In the case of `O=c1ccccc(-c2ccc(-c3ccco3)cc2)c1O`, the growth is -30.3% (active).

Turning to `O=C1/C(=C/c2ccccc2O)N=C2SCCCN12`, the growth is 108%.

As for `[2H]C1([2H])CCN(C(=O)C2CC2)c2cc(NS(=O)(=O)c3ccc(-c4cccc(C(N)=O)c4)cc3)ccc21`, the growth is -0.857% (active).

Turning to `NCC(=O)CCC(=O)O`, the growth is 132%.

With `CCc1ccc(/C=C/c2ccc(O)c3ncccc23)[n+](C)c1`, the growth was 104%.

In the case of `COc1cc(-c2nc(C(=O)NCC(=O)O)nn2-c2ccc(Cl)cc2)cc(OC)c1OC`, the growth is 101%.

In the case of `CCOC(=O)C1CCN(S(=O)(=O)/N=C2/NC(=O)NC2=C(Cl)Cl)CC1`, the growth is -45.9% (active).

On to `COc1ccc2c(c1OC)O/C(=C\c1ncc([N+](=O)[O-])n1C)C2=O`, for which the growth is -7.92% (active).

As for `COC1CC(N)C2OC(c3ccccc3)OCC2O1` (stereo not given), the growth was 102%.

Regarding `O=C1c2ccccc2C(=O)c2c1c(C(=O)NCc1ccccc1)c1ccccn21`, the growth is 88.7%.

As to `CN1/C(=C\C=C\C2=[N+](C)c3ccccc3C2(C)C)C(C)(C)c2ccccc21`, the growth was -22.5% (active).

`Cc1ccc(-c2c3c(N)nc(-c4ccncc4)nc3nc3c2c(C)nn3-c2ccccc2)cc1`: the growth was 97%.

Consider `O=[N+]([O-])c1ccccc1NCSc1ccc(Cl)cc1`, for which the growth is 65.7%.

As for `Oc1ccc(Cc2ccc(O)c3ncccc23)c2cccnc12`, the growth was 5.77% (active).

With `Cc1cc(N(CCCNc2ccnc3cc(Cl)ccc23)Cc2ccccn2)nc(N2CCOCC2)n1`, the growth was 102%.

Take `Cc1ccc(S(=O)(=O)N(C)CCCCCC(=O)O)cc1`: the growth was 93.4%.

With `Cc1ccc(C(SCC(N)C(=O)O)(c2ccccc2)c2ccc(C)cc2)cc1` (stereo not given), the growth was -36% (active).

As to `O=c1oc2ccc(I)cc2c(=O)n1-c1ccc(Cl)cc1F`, the growth was -47.1% (active).

Regarding `Cn1c(=O)c2c(ncn2CCC(=O)Nc2ccc(F)cc2)n(C)c1=O`, the growth is 94.1%.

With `NC(=S)CN1CCOCC1`, the growth was -12.8% (active).

Turning to `COc1ccc(-c2nnc(SCC(=O)Nc3ccc(C(=O)/C=C/c4cc(OC)c(OC)c(OC)c4)cc3)n2-c2ccccc2)cc1OC`, the growth was 46.1% [100 µM].

`O=c1[nH]c(-c2ccccc2)nc(CN2CCCCC2)c1O`: the growth was 84.4%.

As for `NC(CSC(c1ccccc1)(c1ccccc1)c1ccccc1)C(=O)O` (stereo not given), the growth is -0.908% (active).

In the case of `Cc1cc(C(C#N)c2ccc(Cl)cc2)c(Cl)cc1NC(=O)c1cc(I)cc(I)c1O` (stereo not given), the growth is 17.4%.

Regarding `CC1(C)N=c2cc3c(cc2N1c1ccc(Cl)cc1)=Nc1ccccc1N3c1ccc(Cl)cc1`, the growth was -40.4% (active).

Take `O=C1C=C(Nc2ccc([N+](=O)[O-])cc2)c2ccccc2C1=O`: the growth was 3.59% (active).

As to `CC(=O)OC(c1ccccc1)C1CCOC1=O` (stereo not given), the growth was 113%.

For `COc1ccc(/C(=N\O)c2cc(OC)c(OC)c(OC)c2)c(OC)c1N`, the growth was -23.8% (active).

For `O=C(O)CCCCNC(=O)c1ccccc1`, the growth is 101%.

Consider `COc1cccc(NC(=O)Cn2cc3c(=O)oc4ccccc4c3n2)c1`, for which the growth was 107%.

With `O=C(c1ccc(Cl)cc1)c1ccccc1Cl`, the growth was 96.4%.
